# An excerpt weighted towards active compounds, which were near 1.8% of everything screened.
# PDI inh: inhibitors of human PDI, primary screen, biochemical, turbidity, single point, plate reader | Protein disulfide-isomerase (Homo sapiens), P07237 | PDI insulin aggregation turbidity, A650, 90 min | inhibition, % at 10 µM | 0.052% of 350,000 active;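 active = mean inhibition across replicates of 30% or more, whatever share of single replicates reach that level; inconclusive = mean inhibition below 30% while every single replicate reaches 30%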
# Target sequence (P07237 whole entry, looked up): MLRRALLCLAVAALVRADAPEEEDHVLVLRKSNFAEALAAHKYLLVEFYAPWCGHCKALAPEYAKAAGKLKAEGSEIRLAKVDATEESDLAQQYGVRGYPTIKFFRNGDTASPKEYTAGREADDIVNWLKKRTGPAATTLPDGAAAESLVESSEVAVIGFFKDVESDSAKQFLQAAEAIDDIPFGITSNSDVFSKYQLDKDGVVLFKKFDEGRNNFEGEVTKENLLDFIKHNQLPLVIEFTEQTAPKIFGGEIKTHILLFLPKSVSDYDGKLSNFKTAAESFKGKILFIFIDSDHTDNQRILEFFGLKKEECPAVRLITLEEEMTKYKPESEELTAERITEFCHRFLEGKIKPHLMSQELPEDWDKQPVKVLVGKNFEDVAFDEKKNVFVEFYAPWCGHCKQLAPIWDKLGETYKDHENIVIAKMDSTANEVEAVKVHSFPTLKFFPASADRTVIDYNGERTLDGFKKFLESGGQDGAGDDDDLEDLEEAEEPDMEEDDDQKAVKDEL
# DENV2 CPE rescue: inhibitors of DENV2 cytopathic effect, primary screen, cell-based, plate reader, single concentration; 1.7% of 350,000 active; CPE inhibition, % at 9.99 µM; AID 651640, 2012; DENV2-infected cells, cytopathic effect rescue; in the data active = CPE inhibition above about 20%, passing the limit was not always enough; inconclusive = no clear call, values can overlap the other calls; tested in BHK-21 cells;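 note: 0% = median of neutral control wells and 100% = median of positive control wells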
# ERAP1 HTS inh: human ERAP1 aminopeptidase inhibitors, primary screen, biochemical, single point, plate reader | inhibition, % at 10.7 µM | AID 652197, 2013 | recombinant ERAP1, Leu-AMC fluorescence, 60 min | 0.15% of 340,000 active | Endoplasmic reticulum aminopeptidase 1 (Homo sapiens), Q9NZ08;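 active = mean replicate inhibition of at least 30%, or all replicates individually reaching that 30% level; inactive = mean below 30% and not every replicate reaching it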;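 note: 0% = neutral control wells and 100% = L-leucinethiol positive control wells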
# ERp5 inh: inhibitors of ERp5-driven insulin aggregation, primary screen, biochemical, turbidity, absorbance 650 nm, single point; 90 min; 0.05% of 350,000 active; Protein disulfide-isomerase A6 (Homo sapiens), Q15084; inhibition, % at 9.99 µM;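 active = mean replicate inhibition above about 25%, with every replicate also reaching it, limit read from the data, passing the limit was not always enough; inconclusive = only one of those two criteria met; inactive = neither criterion met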
# MLL AF4-AF9 inh: inhibitors of AF4 peptide binding to AF9, primary screen, biochemical, AlphaScreen, biotin-AF4 peptide, FLAG-AF9, single point; 0.47% of 350,000 active; inhibition, % at 10 µM;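 active = every replicate reaching a set inhibition limit, whatever the replicate mean, cut at about 25% in these data; inconclusive = mean inhibition reaches that limit but some replicates miss it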;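 note: 0% = plate neutral control median and 100% = total signal loss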
# * = called active by the depositor; ? = inconclusive; nt = no result shown; ! = not active in a repeat.
SMILES,PDI inh,DENV2 CPE rescue,ERAP1 HTS inh,ERp5 inh,MLL AF4-AF9 inh
CNC(=O)C[C@H]1CC[C@@H]2[C@H](COc3ccc(NC(=O)c4ccc(F)c(F)c4)cc3C(=O)N2C)O1,nt,95*,1,2,-1
COCC(=O)N1[C@@H](CO)[C@H](c2ccc(-c3cccc(OC)c3)cc2)C12CN(C(C)=O)C2,nt,31*,-2,-2,1
C=CC[C@@H](CC(=O)N[C@@H](CO)Cc1ccccc1)C(=O)N[C@@H](COC(=O)[C@@H](CC=C)Cc1ccc(F)cc1)Cc1c[nH]c2ccccc12,10,73*,nt,2,0
N#CCCn1cc(C(=O)CN2C(=O)NC3(CCCCCC3)C2=O)c2ccccc21,-1,11,-6,2,1
N#Cc1ccc(-c2ccc([C@@H]3[C@@H](CO)N4CCCCN(S(=O)(=O)c5ccccc5)C[C@H]34)cc2)cc1,nt,10,2,-1,2
COC(=O)[C@@H]1[C@@H](CO)[C@@H]2Cn3c(ccc(-c4ccccc4)c3=O)[C@@H]2N1CC1CCCCC1,nt,33*,nt,nt,9
C[C@@H]1CN([C@H](C)CO)C(=O)c2cc(NC(=O)Nc3cccc4ccccc34)ccc2O[C@@H](C)CCCCO[C@@H]1CN(C)C(=O)C1CCCCC1,nt,19,-5,0,-1
COc1cccc(C2=CC(=O)C(C(C)(C)C)N2C(C)(C)C)c1 (configuration not stated),-5,41*,nt,-7,2
CCc1cc2c(cc3c(=O)n(CC(=O)NCCCN4CC(C)CC(C)C4)ncn32)s1 (configuration not stated),nt,64*,3,-6,2
CCOC(=O)C(C)Oc1cccc2c(=O)n(CC(=O)Nc3ccc4c(c3)OCCO4)ccc12 (configuration not stated),nt,2,5,-3,45*
CCc1cnc(N2[C@H](C#N)[C@@H](c3ccccc3)[C@@H]2CO)s1,nt,2,0,0,1
CN(C)C(=O)[C@H]1[C@H](CO)[C@H]2Cn3c(ccc(C4=CCCCC4)c3=O)[C@@H]1N2Cc1ccncc1,nt,36*,-1,5,0
CCC(=O)N1CC2(CN(C(=O)Nc3ccc(F)cc3)C2)c2c([nH]c3cc(OC)ccc23)[C@@H]1CO,nt,-9,4,-2,-3
CCCC#Cc1ccc2c(c1)O[C@H](CN(C)C)[C@H](C)CN([C@H](C)CO)S2(=O)=O,nt,-4,2,-1,1
Cc1ccc(S(=O)(=O)N(C)C[C@H]2OCCCC[C@H](C)Oc3ccc(NC(=O)Nc4ccc(C(F)(F)F)cc4)cc3C(=O)N([C@@H](C)CO)C[C@@H]2C)cc1,nt,0,2,-3,1
O=C(CN1CCOCC1)N1CCCCN2[C@H](C1)[C@H](c1ccc(-c3ccccc3)cc1)[C@@H]2CO,nt,4,1,3,0
C[C@H](NC(=O)C[C@H]1CC[C@@H]2[C@@H](COc3ccc(NS(=O)(=O)c4ccc(Cl)cc4)cc3C(=O)N2C)O1)c1ccccc1,nt,0,-2,2,-1
COc1ccccc1C(=O)N1[C@@H](C(C)C)COc2cc(Br)ccc2S1(=O)=O,3,78*,-2,7,-1
COc1ccc(S(=O)(=O)N(C)C[C@@H]2Oc3ccc(NS(=O)(=O)c4ccccc4)cc3C(=O)N([C@H](C)CO)C[C@H]2C)cc1,nt,133*,nt,nt,nt
COC(=O)c1c(NC(=O)CC2Sc3ccc(C(F)(F)F)cc3NC2=O)sc(C)c1C (configuration not stated),3,25*,3,-3,2
CCN(CC)CCCn1c2c(c(SCC(=O)Nc3cccc(C(C)=O)c3)nc1=O)CCC2,8,1,-2,-1,0
C[C@@H]1CN([C@H](C)CO)C(=O)c2cc(NC(=O)Cc3cn(C)c4ccccc34)ccc2O[C@H]1CN(C)S(=O)(=O)c1ccc(F)cc1,?,58*!,1,5,-2
CCCC#Cc1ccc([C@@H]2[C@H]3CN(C(=O)NC4CCCC4)CC(=O)N3[C@H]2CO)cc1,nt,22*,-3,3,3
C[C@@H]1CN([C@H](C)CO)C(=O)Cc2cc(NS(=O)(=O)c3ccc(Cl)cc3)ccc2O[C@@H]1CN(C)S(C)(=O)=O,nt,-5,0,-8,-2
CCOC(=O)Cc1csc(NC(=O)c2ccc(Br)o2)n1,-2,nt,nt,nt,nt
O=C(Nc1ccc(F)cc1)N1CCCCN2[C@H](CO)[C@@H](c3ccc(C4=CCCCC4)cc3)[C@H]2C1,nt,29*,-5,-1,17
C[C@@H]1CN([C@@H](C)CO)C(=O)Cc2cc(NC(=O)NC3CCCCC3)ccc2O[C@@H]1CN(C)Cc1ccc(Cl)c(Cl)c1,nt,59*,-1,-5,-1
C[C@@H]1CN([C@@H](C)CO)C(=O)Cc2cc(NC(=O)CCCCCC(=O)Nc3ccccc3N)ccc2O[C@H]1CN(C)CC1CC1,nt,21*,2,-6,-5

# Source: PubChem (Broad Institute)
